Results reported in PubChem BioAssay (NCI).
Compounds without any hit were thinned out: in the full panel of roughly 83,000, 20% have a hit.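 Cells were grown in 96-well plates and exposed to the test compound at a single concentration for 48 hours; results are reported as percent growth, with values below 10 considered active.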 Activity calls are given as the source filed them.

Legend:
Assay in all cases: NCI-60 one-dose screen, 48 h (100 = growth as untreated, 0 = no growth, -100 = all killed)
Settings in all cases: 10 µM unless noted
NCI-H23 lung = test system: NCI-H23 lung
NCI-H226 lung = test system: NCI-H226 lung
NCI-H322M lung = test system: NCI-H322M lung
HOP-62 NSCLC = test system: HOP-62 NSCLC
NCI-H460 lung = test system: NCI-H460 lung
HOP-92 NSCLC = test system: HOP-92 NSCLC
NCI-H522 lung = test system: NCI-H522 lung
A549/ATCC NSCLC = test system: A549/ATCC NSCLC
786-0 renal = test system: 786-0 renal
COLO 205 colon = test system: COLO 205 colon
DU-145 prostate = test system: DU-145 prostate
K-562 leukemia = test system: K-562 leukemia
MALME-3M melanoma = test system: MALME-3M melanoma
MDA-MB-231 breast = test system: MDA-MB-231 breast
RXF 393 renal = test system: RXF 393 renal
SF-268 CNS = test system: SF-268 CNS
SF-295 CNS = test system: SF-295 CNS
SF-539 CNS = test system: SF-539 CNS
UACC-257 melanoma = test system: UACC-257 melanoma
M14 melanoma = test system: M14 melanoma

Measured: growth

COc1ccc(NC2=C(I)C(=O)c3ncccc3C2=O)cc1
active: NCI-H23 lung -43.7% | HOP-62 NSCLC -62% | NCI-H460 lung -57.2% | NCI-H522 lung -69.4% | A549/ATCC NSCLC 0.0675% | COLO 205 colon -53.7% | DU-145 prostate -84.2% | K-562 leukemia 2.18% | MALME-3M melanoma -98.2% | MDA-MB-231 breast -11.8% | SF-295 CNS 8.7% | SF-539 CNS -30% | M14 melanoma -65.7%
inactive: NCI-H226 lung 82.2% | NCI-H322M lung 17.4% | HOP-92 NSCLC 75.3% | 786-0 renal 11.3% | RXF 393 renal 33% | SF-268 CNS 14.7% | UACC-257 melanoma 15.9%

CCSC(SCC)c1ccc(Cl)cc1
inactive: NCI-H23 lung 95.1% | NCI-H226 lung 102% | NCI-H322M lung 123% | HOP-62 NSCLC 98.5% | NCI-H460 lung 103% | HOP-92 NSCLC 101% | NCI-H522 lung 107% | A549/ATCC NSCLC 102% | 786-0 renal 110% | DU-145 prostate 107% | K-562 leukemia 118% | MALME-3M melanoma 102% | MDA-MB-231 breast 107% | RXF 393 renal 114% | SF-268 CNS 100% | SF-295 CNS 87.1% | SF-539 CNS 107% | UACC-257 melanoma 99.4% | M14 melanoma 110%

CCOc1ccc(NC(=O)CSc2oc(-c3ccccc3)nc2S(=O)(=O)c2ccc(C)cc2)cc1
inactive: NCI-H23 lung 67.4% | NCI-H322M lung 61.1% | HOP-62 NSCLC 53.9% | NCI-H460 lung 35.9% | HOP-92 NSCLC 46.4% | NCI-H522 lung 83.8% | A549/ATCC NSCLC 41.1% | 786-0 renal 66.1% | DU-145 prostate 67.3% | K-562 leukemia 53% | MALME-3M melanoma 81% | MDA-MB-231 breast 32.2% | RXF 393 renal 62.1% | SF-268 CNS 54.1% | SF-295 CNS 48.1% | SF-539 CNS 17.8% | UACC-257 melanoma 72% | M14 melanoma 71%
active: NCI-H226 lung -18.8%

CCOC(=O)NC(C)C
inactive: NCI-H23 lung 106% | NCI-H226 lung 112% | NCI-H322M lung 107% | HOP-62 NSCLC 93.4% | NCI-H460 lung 115% | HOP-92 NSCLC 79.6% | NCI-H522 lung 99.3% | A549/ATCC NSCLC 95.7% | 786-0 renal 95.6% | DU-145 prostate 120% | K-562 leukemia 87.6% | MALME-3M melanoma 104% | MDA-MB-231 breast 112% | RXF 393 renal 77.4% | SF-268 CNS 109% | SF-295 CNS 118% | SF-539 CNS 95.9% | UACC-257 melanoma 95% | M14 melanoma 102%

O=C(c1ccccc1)c1ccc(C2CCCCC2)cc1
inactive: NCI-H23 lung 95% | NCI-H226 lung 92.4% | NCI-H322M lung 99.7% | HOP-62 NSCLC 98.5% | NCI-H460 lung 97% | HOP-92 NSCLC 76.2% | NCI-H522 lung 88.9% | A549/ATCC NSCLC 98% | 786-0 renal 90.1% | DU-145 prostate 106% | K-562 leukemia 103% | MALME-3M melanoma 87.4% | MDA-MB-231 breast 102% | RXF 393 renal 100% | SF-268 CNS 100% | SF-295 CNS 94.3% | SF-539 CNS 102% | UACC-257 melanoma 105% | M14 melanoma 96.8%

Cc1nc2sc(C(=O)Nc3cccc4ccccc34)c(N)c2cc1C(O)c1ccccc1 (stereo not drawn)
active: NCI-H23 lung 7.51% | NCI-H460 lung 0.274% | NCI-H522 lung -25.3% | A549/ATCC NSCLC 9.88% | DU-145 prostate 5.38% | K-562 leukemia 4.79% | SF-539 CNS -7.12% | M14 melanoma 7.59%
inactive: NCI-H226 lung 46.1% | NCI-H322M lung 51.4% | HOP-62 NSCLC 20.4% | HOP-92 NSCLC 34% | 786-0 renal 16.1% | MALME-3M melanoma 46.9% | MDA-MB-231 breast 17.1% | RXF 393 renal 36.2% | SF-268 CNS 23.5% | SF-295 CNS 10.2% | UACC-257 melanoma 51.6%

Cc1csc(Nc2nc(-c3ccccn3)nc(C(Cl)(Cl)Cl)n2)n1
inactive: NCI-H23 lung 84.9% | NCI-H226 lung 101% | HOP-62 NSCLC 101% | NCI-H460 lung 84% | HOP-92 NSCLC 94.1% | NCI-H522 lung 86.7% | A549/ATCC NSCLC 79.4% | 786-0 renal 94.8% | COLO 205 colon 92% | DU-145 prostate 69.7% | K-562 leukemia 87.8% | MALME-3M melanoma 73.9% | MDA-MB-231 breast 80.3% | RXF 393 renal 91.4% | SF-268 CNS 82.8% | SF-295 CNS 91% | SF-539 CNS 94.2% | UACC-257 melanoma 78.8% | M14 melanoma 83.7%

O=C(Nc1ccc(Oc2cccc(Cl)c2)c(Cl)c1)c1cccnc1
inactive: NCI-H23 lung 47.9% | NCI-H226 lung 54.3% | HOP-62 NSCLC 38% | NCI-H460 lung 22.2% | HOP-92 NSCLC 61.3% | NCI-H522 lung 27.3% | A549/ATCC NSCLC 36.8% | 786-0 renal 39.2% | COLO 205 colon 15.4% | DU-145 prostate 16.1% | K-562 leukemia 11.1% | MALME-3M melanoma 50.1% | MDA-MB-231 breast 59% | SF-268 CNS 53.4% | SF-295 CNS 41.4% | UACC-257 melanoma 64.2% | M14 melanoma 21.8%
active: RXF 393 renal -0.145% | SF-539 CNS -8.37%
